Source: PubChem
The list is not random: actives were taken first. Their share in the collection is about 9%.
HPGD block: inhibitors of human 15-hydroxyprostaglandin dehydrogenase (HPGD); P15428; hit rate 4.3% among 150,000; AID 894; purified HPGD, NADH fluorescence kinetic, PGE2 substrate; Potency, µM, inactives show at the top dose activity change, negative = inhibition, actives largely listed as inhibitors; active = well fitted inhibition curve with a large enough effect, not every such curve was filed as active; inconclusive = small, poorly fitted or top-dose-only effect, or another doubt; inactive = no such curve, though single readings can be large or run the other way
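NADH formation kinetics: reaction with 30 uM PGE2 and 1 mM NAD+ (final), 20 nM enzyme, Tris-HCl pH 8 with Tween 20, after 15 min compound preincubation at room temperature. Fluorescence change, last versus first of five reads.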
Luc counter: Kinase-Glo luciferase inhibition (counter-screen). hit rate 0.28% among 200,000. Potency, µM (titrated, usually from 38.3 µM), without a hit: top-dose activity change, negative = inhibition, most hits filed as inhibitors. AID 1379. Kinase-Glo luciferase, ATP luminescence, 8 min; also: nearly all actives have a fitted effect of over 60% in size
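Substrate mix (final 50 mM imidazole pH 7.2, 50 mM KCl, 7 mM MgCl2, 10 uM ATP, 0.01% Tween 20, 0.05% BSA) plus pin-tool compound, then Kinase-Glo detection mix; 8 min ambient, luminescence read.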
LMNA splice mod: modulators of lamin A splicing; HeLa LMNA splicing GFP/RFP minigene ratio, 48 h; hit rate 0.01% among 200,000; Potency, µM (doses to about 46.1 µM), without a hit: at the top dose ratio change, negative = inhibition, most hits filed as inhibitors; active = well fitted inhibition curve with a large enough effect in the signal ratio, with a control signal flat, not every such curve was filed as active; inconclusive = small, poorly fitted or top-dose-only effect, or effect the other way, or a change in a side signal; the % refers to the signal ratio
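S3 HeLa stable clones carrying a lamin A-EGFP splicing minigene plus DsRed2 were seeded at 600 cells/well in Opti-MEM with 2% FBS, pin-dosed and incubated 48 h at 37°C. Acumen cytometry (488 nm) gave the GFP/RFP total-intensity ratio.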
IMPase Li cell: IMPase inhibition in cells with lithium potentiation; CHO-M1 cells, IP1 TR-FRET (IP-One), carbachol + lithium; Potency, µM (series often up to 59.4 µM), for the others: at the top dose activity, negative = IMPase inhibition, actives largely listed as inhibitors; hit rate 0.35% among 210,000; AID 1457;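 also: IP1 builds up when IMPase is blocked and the TR-FRET signal falls; plate controls were basal vehicle for no effect and high inhibitor control for full effect; nearly all actives have a fitted effect of over 50% in size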
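Concentration–response in CHO-M1 cells, lithium-potentiated; 30 min at 37C. IP1 detected by competitive TR-FRET after 10 min lysis at RT. Hill-fitted AC50.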
ALDH1A1 block: ALDH1A1 (human) enzyme inhibition; P00352; Purified ALDH1A1, NADH fluorescence, propionaldehyde substrate; Potency, µM (titrated, usually from 75.3 µM), without a hit: top-dose activity, negative = inhibition, usual class: inhibitors; hit rate 7.3% among 220,000; active = well fitted inhibition curve with a large enough effect, not every such curve was filed as active; inconclusive = small, poorly fitted or top-dose-only effect, or another doubt; inactive = no such curve, though single readings can be large or run the other way;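 also: plate controls were no enzyme wells and a reference inhibitor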
Target sequence (P00352 whole entry, looked up): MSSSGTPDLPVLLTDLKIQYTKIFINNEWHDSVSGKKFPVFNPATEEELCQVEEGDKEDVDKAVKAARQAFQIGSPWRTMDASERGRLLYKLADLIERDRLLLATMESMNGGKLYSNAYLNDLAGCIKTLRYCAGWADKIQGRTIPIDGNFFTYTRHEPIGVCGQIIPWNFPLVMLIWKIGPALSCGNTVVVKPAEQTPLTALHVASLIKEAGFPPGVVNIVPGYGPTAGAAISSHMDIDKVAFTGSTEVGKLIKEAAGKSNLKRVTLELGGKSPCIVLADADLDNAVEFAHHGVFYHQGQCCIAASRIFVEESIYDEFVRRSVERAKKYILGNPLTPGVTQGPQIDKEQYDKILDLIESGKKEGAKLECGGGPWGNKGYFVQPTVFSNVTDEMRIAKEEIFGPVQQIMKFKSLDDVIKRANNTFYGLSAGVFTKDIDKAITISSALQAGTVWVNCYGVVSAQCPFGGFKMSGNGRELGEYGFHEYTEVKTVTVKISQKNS
Active calls of the source: *; ? = inconclusive; · = no result given; ! = a repeat was not active; [ ] = another dose, or the depositor's remark. Unless noted, calls follow the shape of the dose curve; as a rule, active = well fitted curve in the direction sought with a large enough effect; inconclusive = small, poorly fitted or top-dose-only effect, or another doubt; inactive = no such curve, though single readings can be large; an effect the other way counts as inactive or inconclusive. Unless noted, % is scaled to controls: 0 for no effect and ±100 for the full control effect; potency is read from the fitted curve at half-maximal effect.

SMILES	HPGD block	Luc counter	LMNA splice mod	IMPase Li cell	ALDH1A1 block
Nc1c(-c2cccc(Cl)c2)cnn1-c1cccc(C(F)(F)F)c1	13µM*	-1%	-10%	36%[38.3 µM]	-11%
COc1cccc(-c2nc(-c3ccc(NC(=O)Cc4ccccc4OC)cc3)no2)c1	-24%	2%	11%	23%[38.3 µM]	?
CCn1c(=O)cc(OCC(=O)NCc2ccco2)c2ccccc21	-25%	-6%	-6%	-3%[38.3 µM]	?
O=C(NCc1cccs1)C1CCC(CNS(=O)(=O)c2ccccc2)CC1 (stereo not drawn)	·	0%	·	3%	5µM*
CCC1(c2ccccc2)NC(=S)N(c2ccc(C)cc2)N1 (stereo not drawn)	·	-1%	·	3%	?
O=C(NCCCn1ccnc1)c1cccc(S(=O)(=O)Nc2ccccc2F)c1	2%	0%	-1%	0%[38.3 µM]	-5%
CCc1nnc(NC(=O)CSc2nnc(-c3ccc(NS(=O)(=O)c4ccccc4)cc3)o2)s1	14µM*	5%	3%	4%	-11%
Cc1cc2cc(CNC(=O)Nc3cccc(Cl)c3)ccc2n1C	-13%	-7%	-13%	4%[38.3 µM]	22µM*
CC(C)(CC(=O)O)CC(=O)Nc1ccc(Oc2ccc(C(C)(C)C)cc2)nc1	·	·	·	·	8.9µM*
O=C(CSc1ncn[nH]1)Nc1ccccc1-c1ccccc1	-8%	1%	21%	7%[38.3 µM]	?
COc1ccc(N2CCN(S(=O)(=O)CCNC(=O)COc3cccc(OC)c3)CC2)cc1	·	·	5%[46 µM]	·	·
O=C(NCc1ccc2c(c1)OCO2)C1CCC(CNS(=O)(=O)c2ccccc2)CC1 (stereo not drawn)	-26%	-2%	-10%	2%	6.3µM*
Cc1noc(C)c1COc1cccc(C(=O)NCc2ccccc2Cl)c1	16µM*	-5%	?	23%[38.3 µM]	-26%
CCCCc1nnc(NC(=O)CSc2nc(=O)cc(N)n2-c2cccc(C)c2)s1	-10%	-1%	16%	21%[38.3 µM]	-2%
O=C(c1ccco1)N1CCN(c2nc3ccsc3c(=O)s2)CC1	?	4%	-2%	26%[38.3 µM]	13µM*
CC(C)NC(=O)c1onc(CSc2ccc(F)c(F)c2)c1C(=O)O	-21%	-1%	-6%[0.0737 µM]	-13%[38.3 µM]	22µM*
COc1ccccc1NC(=S)c1ccccc1	22µM*	1%	-4%	-2%	28µM*
O=C(O)c1cccc(NC(=O)c2cccc(S(=O)(=O)N3CCCCC3)c2)c1	-7%	-6%	-3%	12%[38.3 µM]	5%
Cc1ccc(S(=O)(=O)Nc2cc(Cl)c(O)cc2C)cc1	0%	-4%	?	9%[38.3 µM]	?
CCOC(=O)CSc1nc(C)c2cc(C)c(C)cc2n1	·	-1%	-1%[46 µM]	5%	-14%
CCOC(=O)N1CCN(c2ccccc2OC)CC1	·	·	·	·	0%
O=C(CCn1nc(-c2ccccc2)c2ccccc2c1=O)N1CCN(c2ccccc2)CC1	-11%	-1%	-4%	48%[38.3 µM]	22µM*
CCN(Cc1ccncc1)C(=O)c1ccccc1NS(=O)(=O)c1ccc(F)cc1	·	·	·	2%	10%
O=C(c1ccccc1)c1ccc(N2CCOCC2)c(F)c1	25µM*	-4%	2%	-1%[38.3 µM]	-2%
COCC(=O)N1CCc2nc(-c3ccccc3)c3c(c2C1)CO[C@@H](C)C3	-11%	-1%[7.66 µM]	-12%[9.22 µM]	6%	6%[13.5 µM]
SMILES	HPGD block	Luc counter	LMNA splice mod	IMPase Li cell	ALDH1A1 block
Cc1cccc(NC(=S)NNC(=O)c2ccccc2OC(F)F)c1	-11%	-1%	?	22%[38.3 µM]	9.5µM*
Nc1ccc(SCC(=O)Nc2cccc([N+](=O)[O-])c2)cc1	·	1%	21%[46 µM]	-4%	-3%
CC1(C)c2ccccc2N2CCC(=O)NC21/C=C/c1ccco1 (stereo not drawn)	-8%	11%	10%	3%[38.3 µM]	1%
O=C(CSc1nc2ccsc2c(=O)n1Cc1ccc(C(=O)O)cc1)NCc1ccco1	20µM*	2%	0%	-2%	6%
Nc1ccc(N(CCO)CCO)cc1	·	-9%	9%[46 µM]	56%	16µM*
CC(CC(=O)O)(CC(=O)O)C(=O)O	-1%	-2%[7.66 µM]	·	10%	3%[13.5 µM]
N#Cc1cccc(-c2nc(NCCN3CCOCC3)c3ccccc3n2)c1	·	·	?	17%	18µM*
CCN(CC)c1ccc(NC(=O)Cn2c(C(C)NC(=O)c3ccc(C)cc3)nc3ccccc32)cc1 (stereo not drawn)	·	·	·	-4%	4%
NC(=O)C1CCCN(C(=S)NCc2ccc3c(c2)OCO3)C1 (stereo not drawn)	·	-2%	·	10%	25µM*
O=C(c1ccc2snnc2c1)N1CCCCC1	16µM*	6%	1%	4%	-6%
O=C(NC(=S)N1CCN(c2ccc(Cl)cc2[N+](=O)[O-])CC1)c1cccs1	-27%	6%	?	11%	7.9µM*
CCCn1c2c(c(O)c(C(=O)Nc3ncccc3O)c1=O)CCCC2	·	·	?	·	5.6µM*
